SKKanGAS inh = blocks kanamycin growth of S. pyogenes SKKanGAS strain. BacTiter-Glo, 6 h. inhibition, % at 7.5 µM. 300,000 tested, 1.3% active. AID 1662;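 active means mean replicate score, as percent of positive control median, at least 50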;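 further: strain carries kanamycin resistance gene driven by streptokinase promoter and grows in 40 µg/ml kanamycin; loss of luminescence reflects streptokinase promoter inhibition or plain growth inhibition; 0% = median of DMSO wells and 100% = positive control at its reference dose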
V-ATPase pHluor = regulators of yeast V-ATPase proton transport | S. cerevisiae, pHLuorin cytosolic pH fluorescence | response, % at 10 µM | 350,000 tested, 0.37% active | AID 504577; in the data active means response mostly above about 7.3%, no sharp cut-off; inactive means mostly below about 5.4%; further: actives read high
tim23-1 inh = growth inhibitors of tim23-1 mutant yeast | inhibition, % at 20 µM | 330,000 tested, 1.3% active | AID 463212 | S. cerevisiae tim23-1 growth, BacTiter-Glo luminescence, 24 h;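 active means growth inhibition of the mutant yeast at or above 50%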;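 further: temperature-sensitive mutant grown at 25 °C; plate controls were DMSO-treated mutant yeast for no effect and medium wells lacking yeast for full effect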
PfHsp90 set2 = growth inhibition of yeast expressing Plasmodium Hsp90; S. cerevisiae expressing PfHsp90, BacTiter-Glo ATP, 48 h; yeast lacking PDR1 and PDR3 efflux regulators; inhibition, % at 9.4 µM; 310,000 tested, 0.32% active; AID 504621;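 active means every replicate shows inhibition above about 80%, whatever the replicate mean, limit read from the data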;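 further: 0% = DMSO neutral controls and 100% = 20 µM radicicol positive controls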
TIM10 inh = inhibits growth of TIM10 yeast strain; S. cerevisiae TIM10 strain growth, BacTiter-Glo luminescence, 24 h; inhibition, % at 10 µM; 330,000 tested, 1.4% active;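 active means inhibition of 40% or more at the single tested concentration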;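 further: wild-type TIM10 isogenic control strain grown at permissive 25 °C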
tim10-1 inh = tim10-1 yeast growth inhibition. S. cerevisiae tim10-1 ts strain growth, BacTiter-Glo, 24 h. inhibition, % at 20 µM. 330,000 tested, 2.2% active;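 active means inhibition of at least 40%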;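 further: mutant grown at 25 °C; 0% = DMSO wells with yeast and 100% = wells holding no yeast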
tim10-1 conf = confirmation of tim10-1 mutant yeast growth inhibitors. inhibition, % at 20 µM. shares compounds with tim10-1 inh. 7,400 tested, 56% active. S. cerevisiae tim10-1 ts strain growth, BacTiter-Glo, 24 h;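 active means inhibition of yeast growth at or above a set limit in either of two repeat tests at 20 µM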;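 further: tim10-1 mutant grown at permissive 25 °C to find synthetic lethal compounds; 0% = DMSO yeast wells and 100% = medium wells without yeast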
An asterisk follows results filed as active; · = no result shown. A selection: hits, their analogues and other compounds. The true share with any hit is near 4.6%.

SMILES	SKKanGAS inh	V-ATPase pHluor	tim23-1 inh	PfHsp90 set2	TIM10 inh	tim10-1 inh	tim10-1 conf
COc1ccc(S(=O)(=O)N2CCOCC2)cc1NC(=O)CSc1n[nH]c(C(C)C)n1	10	-2	7	1	5	-9	·
O=C(NNC(=S)NC(=O)C12CC3CC(CC(C3)C1)C2)c1ccncc1	108*	1	11	62	26	60*	-16
CN(CCCn1ccc(NC(=O)OCc2ccccc2)nc1=O)Cc1ccco1	·	-1	·	·	·	·	·
CCCCCCNS(=O)(=O)c1ccc(NC(=O)C2CCCO2)cc1 (stereo not drawn)	-1	-3	23	-5	5	2	·
COc1ccc(CNC(=O)C2CCN(S(=O)(=O)c3ccc4c(c3)CC(C)N4C(=O)C3CC3)CC2)cc1 (stereo not drawn)	-3	0	38	10	14	40	31*
Cn1c(N)c(C(=O)COC(=O)C2CCC(C(C)(C)C)CC2)c(=O)n(C)c1=O (stereo not drawn)	4	1	19	·	10	42*	26
COc1ccc2c(c1)C(C)CC(C)(C)N2C(=O)Nc1ccccc1 (stereo not drawn)	0	6	11	-19	-5	4	·
O=C(NC(=S)Nc1ccccc1N1CCCC1)c1ccc(F)cc1	-9	4	12	5	14	41*	28
O=C(c1cc2ccccn2n1)N1CCN(c2cccc(C(F)(F)F)c2)CC1	-8	4	26	-19	9	22	·
CCn1nc(NS(=O)(=O)c2ccc(C)cc2)c2cc3ccccc3nc21	5	-1	34	3	-9	44*	-9
CCOC(=O)/C=C/C(=O)Nc1ccc(S(=O)(=O)N2CCCCCC2)cc1	4	-1	39	·	29	44*	34*
CCCOc1ccc(/C=C/C(=O)OCC(=O)N(C)c2c(N)n(Cc3ccccc3)c(=O)[nH]c2=O)cc1OCC	3	-2	10	-2	1	14	·
CCCc1nn(C)c(C(=O)Nc2ccc(CC)cc2)c1Cl	2	0	20	10	11	43*	11
Cc1ccc(S(=O)(=O)Nc2ccccc2C(=O)N2CCCCC2C)c(C)c1NS(C)(=O)=O (stereo not drawn)	-15	3	8	33	-11	15	·
CCCn1c(SCC(=O)Nc2ccc(S(=O)(=O)N(C)C)cc2)n[nH]c1=O	-5	5	16	1	4	14	·
N#Cc1cnn(-c2ccccc2)c1NC(=O)CN1CCN(c2ccccc2)CC1	13	-2	-9	·	-9	-9	·
CCCCNC(=S)Nc1ccc([N+](=O)[O-])cc1	11	-2	22	3	23	50*	24
Cn1c(/C=N/Nc2nc3ccccc3[nH]2)nc2ccccc21	-25	1	46	2	23	41*	24
COc1cccc(CNc2nc3nc(C)c(Cl)c(C)n3n2)c1	-4	-1	48	13	-3	48*	29*
CCC(=O)Nc1nnc(S(=O)(=O)N2CCc3ccccc32)s1	6	-1	7	-13	1	49*	6
CCN1CCN(c2nc(-c3ccccn3)nc3ccccc23)CC1	-8	1	-98	·	-24	-35	·
O=C(O)c1ccc(NC(=S)NCc2ccccc2)cc1	-2	8	-3	-6	12	-6	·
O=C(Nc1ccc(S(=O)(=O)NC2=NCCCCC2)cc1)C1COc2ccccc2O1 (stereo not drawn)	0	0	13	-5	17	20	·
Cc1ccc(Sc2oc(/C=N/n3cnnc3)cc2Br)cc1	1	0	35	-11	20	46*	17
CC(OC(=O)COc1ccc(Nc2ccccc2)cc1)C(=O)N(C)c1ccccc1 (stereo not drawn)	0	-2	31	1	13	42*	30*
SMILES	SKKanGAS inh	V-ATPase pHluor	tim23-1 inh	PfHsp90 set2	TIM10 inh	tim10-1 inh	tim10-1 conf
CC(C)(C)OC(=O)C(C)(C)Sc1nnc(N)s1	-1	0	7	-7	14	3	·
Cc1ccc(NC(=O)CSc2nnc(-c3ccncc3)o2)cc1C	9	2	-3	9	-11	-19	·
O=C(N/C(=C\c1cn(-c2ccccc2)nc1-c1ccccc1)C(=O)N1CCOCC1)c1ccccc1	9	·	-15	·	-17	15	·
CCOc1cc(C2C3=C(CC(C)(C)CC3=O)Nc3n[nH]c(C)c32)ccc1O (stereo not drawn)	-5	-1	-8	-25	3	1	·
O=C(NCCNC(=O)c1cc(Cl)ccc1Cl)c1ccccn1	4	-9	-2	0	13	-10	·
Oc1ccccc1CNc1ccc(OC(F)(F)F)cc1	21	2	33	-26	33	42*	27
COc1ccc2cc(C(=O)/C=C/c3cc(OC)c(O)c(OC)c3)ccc2c1	69*	4	30	9	9	35	·
O=C(Nc1ccc2oc(-c3ccncc3)nc2c1)c1ccco1	5	-1	48	6	24	-11	·
CC(C)c1csc(CN2CCC(n3nccc3NC(=O)Cc3ccccc3)CC2)n1	3	-1	-22	-7	-5	-2	·
Cc1cc(NS(=O)(=O)c2ccc(NC(=O)NC3CCCCC3)cc2)no1	-2	-2	-3	·	-11	11	·
N/C(=N\N=C/c1ccc(F)cc1)N/N=C\c1ccc(F)cc1	-15	2	49	5	30	44*	-72
Oc1cc(Br)ccc1C=Nc1ccc(N2CCCCC2)cc1	-1	4	50	-9	19	42*	26
COc1ccccc1C(=O)Nc1nnc(S(=O)(=O)N2CCCCC2)s1	4	-2	44	-6	19	48*	14
COc1ccc(C(=O)Nc2cc(C)nn2-c2nc3ccccc3[nH]2)c(OC)c1	36	-3	23	22	25	0	·
C/C(=N\Nc1nc(N2CCCCCC2)nc(N2CCCCCC2)n1)c1ccccc1	59*	-9	36	6	40	40*	28
Cc1cc(N2CCCC2)nc(SCC(=O)c2ccccc2)n1	3	-2	34	14	-4	18	·
Cc1c(C(=O)NCCSc2ccc(Cl)cc2)cccc1[N+](=O)[O-]	1	4	38	-19	30	41*	37*
C=C1CC[C@@H]2[C@](C)(CO)[C@H](O)CC[C@@]2(C)[C@@H]1/C=C/C1=CCOC1=O	-6	-3	21	11	2	98*	5
O=S(=O)(Nc1cc(Sc2ncn[nH]2)c(O)c2ccccc12)c1ccccc1	·	-1	48	0	30	50*	27

From PubChem
